# Results published in PubChem BioAssay.
# Values joined by “and” are separate entries in the source; they are usually repeats but may differ in a detail not shown here. Equal values may be shown once. Records with an inconclusive call do not appear. For some of these results: Potency and affinity values are given separately. Active and inactive are the calls of the source.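 How the source made its calls, unless noted: active means normalized viability below 100% at a tested concentration; inactive means the rest.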
# How the values were obtained:
# [1] = polyglutamine-triggered caspase-3 activation inhibitors, cell-based (AID 1583); details: polyglutamine-induced caspase-3 activation, cell assay; stronger effect = higher value;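 tested at 10 µM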
# [2] = suppressors of polyQ aggregation in yeast, 75Q-TubU reporter (AID 1593); details: Yeast 75Q polyglutamine aggregation reporter
# [3] = rescue of polyQ-huntingtin neuronal dysfunction in worms, whole organism, C. elegans mechanosensory neurons, N-terminal huntingtin (AID 1599); details: touch response, stronger effect = higher value
# [4] = inhibitors of mitochondrial cytochrome c release, biochemical, purified mitochondria (AID 1603); details: stronger effect = lower value;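 further: mouse liver mitochondria challenged with calcium chloride; signal normalized to the plate average as 100%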
# [5] = inhibitors of polyQ protein aggregation (AID 1604); details: polyglutamine-induced protein aggregation inhibition assay; stronger effect = higher value; tested at 2.5 µM
# [6] = protection against mutant huntingtin cytotoxicity, PC12 cells, LDH release (AID 1610); details: PC12 mutant huntingtin toxicity, final LDH at 4 uM, stronger effect = lower value
# [7] = enhancers of glutamate uptake in motor neurons, MN-1 cell line (AID 1612); details: MN-1 motor neuron cells, stronger effect = higher value;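 further: tested at 1 µM final; 0% = mean of DMSO vehicle wells on each plate; positive means more glutamate uptake than control and negative means less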
# [8] = reducers of polyQ inclusions in PC12 cells, cell-based, NGF-treated PC12, GFPQ80 (AID 1614); details: PC12 NGF-treated GFP-polyQ80 inclusion reduction;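 further: lower means fewer inclusions and 0 means no inclusions at all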
# [9] = suppressors of polyglutamine aggregation in yeast, 75Q-TubH (AID 1616); details: S. cerevisiae 75Q-TubH polyglutamine aggregation suppression; stronger effect = higher value
# [10] = circadian clock period modulators, cell-based, LOPAC library, luminescence reporter (AID 2774; call rule not given here;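 further: values are relative to mean of DMSO wells on each plate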); details: circadian reporter cells, at 7 µM, actives lie on both sides
# [11] = system: Hepatitis C virus NS3 helicase; test: HCV NS3 helicase inhibitors, primary screen, biochemical, fluorescence polarization, LOPAC1280 library (AID 687035; in the data active means inhibition above about 37%); details: Purified HCV NS3 helicase, Cy5-dT15 ssDNA binding fluorescence polarization; stronger effect = higher value; concentration not given here
# [12] = Cy5 fluorescence quenching or enhancement artefacts, artefact control for HCV NS3 helicase inhibitor project, biochemical, LOPAC1280 (AID 687037; call rule not given here); details: Cy5-DNA-NS3h complex fluorescence interference counterscreen
# [13] = differential killing of epithelial or mesenchymal cells, primary screen, imaging, PC-3E GFP, TEM4-18 mCherry, co-culture (AID 1345086;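 active means compounds killing one labelled cell type while sparing the other, by normalised counts and ratio limits, not self-fluorescent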;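 on all read-outs here: cells exposed to compound for 72 h before imaging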;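 on red/green cell ratio (normalised): normalised mesenchymal count divided by normalised epithelial count so high means epithelial killing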); details: imaging cell counts, at 1 µM; for red/green cell ratio (normalised): actives lie on both sides, counts scaled to control wells, 1 = unselective
# [14] = system: Aerobactin synthetase IucA (Klebsiella pneumoniae); test: IucA aerobactin synthetase inhibitors, biochemical, Tocris library, absorbance (AID 1345561; call rule not given here;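 further: 100% = enzyme without compound and 0% = no enzyme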); details: purified IucA enzyme assay, absorbance (OD) read-out; stronger effect = lower value;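 tested at 8 µM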
# [15] = growth inhibition of DIPG glioma cells, dose response, cell-based, SU-DIPG-XVII, MIPE5.0, CellTiter-Glo, qHTS (AID 1347060; cut-off not given, nearly all actives have AC50 up to about 26 µM); details: SU-DIPG-XVII viability, CellTiter-Glo ATP luminescence
# [16] = growth inhibition of DIPG glioma cells, dose response, cell-based, JHH-DIPG-1, MIPE4.0, CellTiter-Glo, qHTS (AID 1347062; cut-off not given, nearly all actives have AC50 up to about 27 µM); details: JHH-DIPG-1 viability, CellTiter-Glo ATP luminescence
# [17] = growth inhibition of DIPG glioma cells, dose response, cell-based, SU-DIPG-IV, MIPE4.0, CellTiter-Glo, qHTS (AID 1347063; cut-off not given, nearly all actives have AC50 up to about 30 µM;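 further: compound exposure lasted 48 hours before the viability readout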); details: SU-DIPG-IV viability, CellTiter-Glo ATP luminescence
# [18] = viability loss in pontine glioma line – cell-based, SU-DIPG-XXV, MIPE5.0, CellTiter-Glo, qHTS, dose response (AID 1347065; cut-off not given, nearly all actives have AC50 up to about 26 µM;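 further: cells exposed to compound for 48 hours before ATP readout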); details: CellTiter-Glo ATP luminescence
# [19] = SU-DIPG-VI glioma cell viability, MIPE4.0 library, CellTiter-Glo luminescence, qHTS (AID 1347066; cut-off not given, nearly all actives have AC50 up to about 30 µM;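 further: cells exposed to compound for 48 hours before readout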); details: CellTiter-Glo ATP luminescence
# [20] = JHH-DIPG-1 glioma cell viability, MIPE5.0 library, CellTiter-Glo luminescence, qHTS (AID 1347067; cut-off not given, nearly all actives have AC50 up to about 26 µM;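 further: cells exposed to compound for 48 hours before readout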); details: JHH-DIPG-1 glioma viability, CellTiter-Glo ATP luminescence
# [21] = SU-DIPG-XXV glioma cell viability, MIPE5.0 library, qHTS (AID 1347068; cut-off not given, nearly all actives have IC50 up to about 30 µM;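 further: cells exposed to compound for 48 hours before viability readout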)
# [22] = sensitizers of A549 cells to miR-34 induction, primary screen, imaging, A549 dox-inducible miR-34, nuclei and caspase counts (AID 1347080;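 active means compounds whose cell count with miR-34 switched on is under 0.7 times the count with it off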); details: A549 miR-34 inducible, Hoechst nuclei count, 48 h
# [23] = phospholipid biosynthesis inhibitors in animal cells, primary screen, cell-based, LOPAC library, screen 4 (AID 1347384; call rule not given here); details: phospholipid biosynthesis inhibition screen, at 10 µM
# [24] = target: Mitogen-activated protein kinase 7 (Homo sapiens) (UniProt Q13164); test: ERK5 transactivation activators in reporter cells, primary screen, cell-based, HTS (AID 1508626;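 active means luciferase signal above three times the same-plate solvent-only control wells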;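 further: luciferase driven by Gal4-ERK5 fusion binding five Gal4 sites before minimal TATA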); details: HeLa Gal4-ERK5 transactivation, 18 h, at 5 µM, stronger effect = higher value
# Sequence of Mitogen-activated protein kinase 7 (Homo sapiens) (Q13164 whole entry, looked up, the tested form may be a part): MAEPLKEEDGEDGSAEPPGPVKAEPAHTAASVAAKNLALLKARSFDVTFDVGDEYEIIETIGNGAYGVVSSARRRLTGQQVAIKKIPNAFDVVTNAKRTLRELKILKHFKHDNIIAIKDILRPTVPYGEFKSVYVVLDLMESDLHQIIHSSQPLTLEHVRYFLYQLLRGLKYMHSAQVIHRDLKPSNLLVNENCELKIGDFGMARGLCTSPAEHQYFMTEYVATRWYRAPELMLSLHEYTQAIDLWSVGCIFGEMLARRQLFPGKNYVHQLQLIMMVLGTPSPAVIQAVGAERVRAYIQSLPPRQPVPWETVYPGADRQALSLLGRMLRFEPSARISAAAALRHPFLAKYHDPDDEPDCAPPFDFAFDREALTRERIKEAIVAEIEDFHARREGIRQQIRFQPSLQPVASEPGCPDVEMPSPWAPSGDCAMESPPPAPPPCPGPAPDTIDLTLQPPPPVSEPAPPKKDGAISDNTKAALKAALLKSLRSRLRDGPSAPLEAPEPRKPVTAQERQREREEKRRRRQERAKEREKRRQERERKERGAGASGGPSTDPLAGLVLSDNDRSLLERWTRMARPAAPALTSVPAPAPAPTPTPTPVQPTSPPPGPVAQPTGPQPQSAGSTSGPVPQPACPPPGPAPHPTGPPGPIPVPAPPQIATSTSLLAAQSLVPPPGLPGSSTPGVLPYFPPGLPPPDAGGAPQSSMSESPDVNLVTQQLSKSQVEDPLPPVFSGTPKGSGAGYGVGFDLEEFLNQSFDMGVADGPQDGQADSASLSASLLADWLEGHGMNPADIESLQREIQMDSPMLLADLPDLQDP
# [25] = viability rescue of complex I mutant cybrids, primary screen, cell-based, galactose medium, ATP luminescence (AID 1645843;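 active means z-score of at least 1.8 in each of two replicates, scored against plate mean and spread of sample wells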;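 further: positive z means more ATP and so rescue of galactose-driven cybrid death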); details: complex I mutant cybrid cells, 72 h, stronger effect = higher value
# [26] = target: ATP-dependent translocase ABCB1 (Homo sapiens) (UniProt P08183); test: MDR1 (ABCB1) efflux transporter inhibition, cell-based (AID 377; in the data active means fluorescence slope change above about 50%); details: MDR1-expressing cells, fluorescent substrate accumulation slope; stronger effect = higher value; concentration not given here
# Sequence of ATP-dependent translocase ABCB1 (Homo sapiens) (P08183 whole entry, looked up): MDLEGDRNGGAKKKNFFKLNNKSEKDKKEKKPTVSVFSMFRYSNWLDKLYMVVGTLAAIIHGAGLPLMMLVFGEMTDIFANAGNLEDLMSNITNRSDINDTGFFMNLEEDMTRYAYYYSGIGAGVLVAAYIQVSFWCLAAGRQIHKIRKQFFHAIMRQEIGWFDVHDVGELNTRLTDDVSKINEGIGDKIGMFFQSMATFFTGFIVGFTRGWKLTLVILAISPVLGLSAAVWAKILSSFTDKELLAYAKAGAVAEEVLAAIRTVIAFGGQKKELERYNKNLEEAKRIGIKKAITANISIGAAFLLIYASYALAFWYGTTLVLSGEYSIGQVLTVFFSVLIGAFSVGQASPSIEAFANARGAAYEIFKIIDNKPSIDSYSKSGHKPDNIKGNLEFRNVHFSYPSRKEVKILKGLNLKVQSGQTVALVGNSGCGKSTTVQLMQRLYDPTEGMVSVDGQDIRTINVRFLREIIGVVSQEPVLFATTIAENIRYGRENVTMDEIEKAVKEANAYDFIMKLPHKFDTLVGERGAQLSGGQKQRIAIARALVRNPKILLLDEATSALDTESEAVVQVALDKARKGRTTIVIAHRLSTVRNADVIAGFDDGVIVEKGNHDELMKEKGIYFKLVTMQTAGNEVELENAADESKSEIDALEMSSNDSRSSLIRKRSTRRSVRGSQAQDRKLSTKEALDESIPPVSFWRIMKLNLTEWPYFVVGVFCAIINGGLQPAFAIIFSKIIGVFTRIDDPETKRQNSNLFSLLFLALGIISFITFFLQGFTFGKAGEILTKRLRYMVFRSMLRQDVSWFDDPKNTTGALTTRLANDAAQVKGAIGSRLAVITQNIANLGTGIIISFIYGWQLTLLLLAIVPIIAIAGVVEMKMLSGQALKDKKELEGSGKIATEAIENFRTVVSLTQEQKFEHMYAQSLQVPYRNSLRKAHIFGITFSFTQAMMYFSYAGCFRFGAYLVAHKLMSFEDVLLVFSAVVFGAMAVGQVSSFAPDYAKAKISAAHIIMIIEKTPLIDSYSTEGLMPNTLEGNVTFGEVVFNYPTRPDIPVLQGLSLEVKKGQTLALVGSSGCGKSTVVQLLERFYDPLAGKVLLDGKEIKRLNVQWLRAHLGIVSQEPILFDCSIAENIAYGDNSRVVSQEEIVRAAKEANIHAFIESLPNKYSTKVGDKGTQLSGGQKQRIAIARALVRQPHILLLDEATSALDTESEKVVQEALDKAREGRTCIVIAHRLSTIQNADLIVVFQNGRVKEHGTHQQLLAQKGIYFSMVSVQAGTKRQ
# [27] = antimalarial activity against Dd2 strain (AID 2302;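 active means growth inhibition above 50% at the single 2 µM test dose, taken to imply half-maximal potency below 2 µM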;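 further: 0% = DMSO untreated growth and 100% = chloroquine plus artemisinin killed control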); details: P. falciparum Dd2 in RBCs, LDH growth readout, 72 h; at 2 µM; stronger effect = higher value
# [28] = HepG2 cytotoxicity, primary screen, cytotoxicity control for P. falciparum antimalarial project, cell-based, ATP luminescence (AID 2303;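 active means inhibition above 50%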;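 further: 0% = DMSO wells and 100% = digitonin-killed cells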); details: HepG2 viability, 24-48 h, at 10 µM, stronger effect = higher value
# [29] = target: L-lactate dehydrogenase (Plasmodium falciparum (isolate CDC / Honduras)) (UniProt Q27743); test: PfLDH activity inhibition – cell lysate, 3D7 strain, counter-screen for P. falciparum growth inhibition project (AID 2304; call rule not given here;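 further: 0% = vehicle and 100% = reference inhibitor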); details: P. falciparum 3D7 crude extract, LDH APAD/NBT absorbance; at 2 µM; stronger effect = higher value
# Sequence of L-lactate dehydrogenase (Plasmodium falciparum (isolate CDC / Honduras)) (Q27743 whole entry, looked up): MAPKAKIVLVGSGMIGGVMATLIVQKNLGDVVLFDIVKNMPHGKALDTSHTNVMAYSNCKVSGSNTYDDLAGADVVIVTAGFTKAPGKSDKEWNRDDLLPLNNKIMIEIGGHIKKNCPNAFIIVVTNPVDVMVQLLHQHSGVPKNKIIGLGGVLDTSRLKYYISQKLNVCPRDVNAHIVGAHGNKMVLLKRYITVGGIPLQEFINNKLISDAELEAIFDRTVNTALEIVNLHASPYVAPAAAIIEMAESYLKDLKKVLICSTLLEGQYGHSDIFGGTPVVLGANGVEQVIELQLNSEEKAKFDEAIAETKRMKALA
# [30] = inhibition of 3D7 malaria parasite growth – strain 3D7 (AID 2306; call rule not given here;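 further: 0% = DMSO wells and 100% = chloroquine plus artemisinin control wells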); details: P. falciparum 3D7 erythrocytic growth, LDH absorbance, 72 h; at 2 µM; stronger effect = higher value
# [31] = ovarian cancer cell viability with rucaparib, profiling panel, oncology-focused library, rucaparib conditional (AID 1508598); details: patient-derived ovarian cancer cells, CellTiter-Glo viability, 144 h, stronger effect = lower value
# [32] = measured here: epithelial PC-3E GFP cell survival
# [33] = measured here: mesenchymal TEM4-18 mCherry cell survival
smiles,measurement,setting,value
NCCCCNCCCN,inhibition,[1],7.23%
same,score,[2],1
same,rescue above control,[3],-7.17
same,cytochrome c release ratio,[4],1.12
same,inhibition of aggregation,[5],57.8%
same,normalised LDH release,[6],0.936
same,glutamate uptake change,[7],-3.1%
same,inclusion score,[8],2
same,aggregation suppression score,[9],0.846
same,period change,[10],0.115 h (inactive)
same,inhibition,[11],-2% (inactive)
same,fluorescence ratio (interference),[12],1 (inactive)
same,red/green cell ratio (normalised),[13],0.89 (inactive)
same,normalised cell number,[13]; [32],0.98
same,normalised cell number,[13]; [33],0.87
same,remaining activity,[14],101% (inactive)
same,outcome,[15],inactive
same,outcome,[16],inactive
same,outcome,[17],inactive
same,outcome,[18],inactive
same,outcome,[19],inactive
same,outcome,[20],inactive
same,IC50,[21],1.18 nM (active)
same,fold change,"[22]; stronger effect = lower value, cell number ratio, induced over uninduced",0.943 (inactive) and 0.936 (inactive)
same,fold change,[22]; measured here: relative caspase fold change +Dox/-Dox,1.92 and 0.604
same,cell count,"[22]; measured here: total cells with miR-34 induction, stronger effect = lower value",9580 and 9960
same,cell count,[22]; measured here: total cells without miR-34 induction,10200 and 10600
same,outcome,[23],inactive
same,luciferase signal,[24],48 AU (inactive)
same,z-score,[25],-0.635 (inactive) and -0.08 (inactive)
O=c1c(O)c(-c2ccccc2)oc2cc(O)cc(O)c12,red/green cell ratio (normalised),[13],0.9 (inactive)
same,normalised cell number,[13]; [32],1.07
same,normalised cell number,[13]; [33],0.96
COC1=CC[C@@]2(C)[C@@](O)(CC[C@H]3Cc4c([nH]c5ccccc45)[C@@]32C)[C@@]12CC(=O)[C@](O)(C(C)(C)OC(C)=O)O2,red/green cell ratio (normalised),[13],0.97 (inactive)
same,normalised cell number,[13]; [32],1.15
same,normalised cell number,[13]; [33],1.11
C=C1C(=O)OC(C(=O)OC)C1CCCCCCCC(C)O (stereo not given),red/green cell ratio (normalised),[13],1.07 (inactive)
same,normalised cell number,[13]; [32],1.11
same,normalised cell number,[13]; [33],1.18
O=C1N[C@@H]2[C@@H](Sc3ccccc3)OC(CO)C(O)[C@@H]2O1 (stereo not given in full),red/green cell ratio (normalised),[13],0.97 (inactive)
same,normalised cell number,[13]; [32],1
same,normalised cell number,[13]; [33],0.97
[N-]=[N+]=NC1[C@@H](O)C2OC(c3ccccc3)OCC2O[C@@H]1Sc1ccccc1 (stereo not given in full),red/green cell ratio (normalised),[13],1.1 (inactive)
same,normalised cell number,[13]; [32],0.95
same,normalised cell number,[13]; [33],1.04
OC(c1cc(C(F)(F)F)nc2c(C(F)(F)F)cccc12)C1CCCCN1 (stereo not given),fluorescence slope change,[26],96.4% (active)
same,growth inhibition,[27],99% (active)
same,inhibition,[28],-3% (inactive)
same,inhibition,[29],-6% (inactive)
same,growth inhibition,[30],96% (active)
CN[C@@H]1[C@H](O[C@H]2[C@H](O[C@@H]3[C@@H](O)[C@H](O)[C@@H](N=C(N)N)[C@H](O)[C@H]3N=C(N)N)O[C@@H](C)[C@]2(O)C=O)O[C@@H](CO)[C@H](O)[C@H]1O,fluorescence slope change,[26],2.1% (inactive)
COc1ccc(C2Sc3ccccc3N(CCN(C)C)C(=O)C2OC(C)=O)cc1 (stereo not given),inclusion score,[8],2
CC(C)NC[C@H](O)COc1cccc2ccccc12,remaining activity,[14],97% (inactive)
Nc1nc(F)nc2c1ncn2[C@@H]1O[C@H](COP(=O)(O)O)[C@@H](O)[C@@H]1O,viability,"[31]; at 0.000305 µM, OCI-C5x cells, with rucaparib 10 µM, 100% = cells with rucaparib alone",107% (inactive)
same,viability,"[31]; at 0.000305 µM, OCI-C5x cells, without rucaparib",110% (inactive)
same,viability,"[31]; at 0.000305 µM, OCI-P5x cells, with rucaparib 20 µM, 100% = cells with rucaparib alone",111% (inactive)
same,viability,"[31]; at 0.000305 µM, OCI-P5x cells, without rucaparib",109% (inactive)
same,viability,"[31]; at 0.00122 µM, OCI-C5x cells, with rucaparib 10 µM, 100% = cells with rucaparib alone",107% (inactive)
same,viability,"[31]; at 0.00122 µM, OCI-C5x cells, without rucaparib",109% (inactive)
same,viability,"[31]; at 0.00122 µM, OCI-P5x cells, with rucaparib 20 µM, 100% = cells with rucaparib alone",106% (inactive)
same,viability,"[31]; at 0.00122 µM, OCI-P5x cells, without rucaparib",109% (inactive)
same,viability,"[31]; at 0.00488 µM, OCI-C5x cells, with rucaparib 10 µM, 100% = cells with rucaparib alone",105% (inactive)
same,viability,"[31]; at 0.00488 µM, OCI-C5x cells, without rucaparib",111% (inactive)
same,viability,"[31]; at 0.00488 µM, OCI-P5x cells, with rucaparib 20 µM, 100% = cells with rucaparib alone",107% (inactive)
same,viability,"[31]; at 0.00488 µM, OCI-P5x cells, without rucaparib",110% (inactive)
same,viability,"[31]; at 0.0195 µM, OCI-C5x cells, with rucaparib 10 µM, 100% = cells with rucaparib alone",97% (active)
same,viability,"[31]; at 0.0195 µM, OCI-C5x cells, without rucaparib",111% (inactive)
same,viability,"[31]; at 0.0195 µM, OCI-P5x cells, with rucaparib 20 µM, 100% = cells with rucaparib alone",109% (inactive)
same,viability,"[31]; at 0.0195 µM, OCI-P5x cells, without rucaparib",108% (inactive)
same,viability,"[31]; at 0.0781 µM, OCI-C5x cells, with rucaparib 10 µM, 100% = cells with rucaparib alone",101% (inactive)
same,viability,"[31]; at 0.0781 µM, OCI-C5x cells, without rucaparib",112% (inactive)
same,viability,"[31]; at 0.0781 µM, OCI-P5x cells, with rucaparib 20 µM, 100% = cells with rucaparib alone",109% (inactive)
same,viability,"[31]; at 0.0781 µM, OCI-P5x cells, without rucaparib",110% (inactive)
same,viability,"[31]; at 0.313 µM, OCI-C5x cells, with rucaparib 10 µM, 100% = cells with rucaparib alone",87.1% (active)
same,viability,"[31]; at 0.313 µM, OCI-C5x cells, without rucaparib",98.3% (active)
same,viability,"[31]; at 0.313 µM, OCI-P5x cells, with rucaparib 20 µM, 100% = cells with rucaparib alone",106% (inactive)
same,viability,"[31]; at 0.313 µM, OCI-P5x cells, without rucaparib",107% (inactive)
same,viability,"[31]; at 1.25 µM, OCI-C5x cells, with rucaparib 10 µM, 100% = cells with rucaparib alone",82.9% (active)
same,viability,"[31]; at 1.25 µM, OCI-C5x cells, without rucaparib",78% (active)
same,viability,"[31]; at 1.25 µM, OCI-P5x cells, with rucaparib 20 µM, 100% = cells with rucaparib alone",114% (inactive)
same,viability,"[31]; at 1.25 µM, OCI-P5x cells, without rucaparib",111% (inactive)
same,viability,"[31]; at 5 µM, OCI-C5x cells, with rucaparib 10 µM, 100% = cells with rucaparib alone",58.5% (active)
same,viability,"[31]; at 5 µM, OCI-C5x cells, without rucaparib",59.8% (active)
same,viability,"[31]; at 5 µM, OCI-P5x cells, with rucaparib 20 µM, 100% = cells with rucaparib alone",106% (inactive)
same,viability,"[31]; at 5 µM, OCI-P5x cells, without rucaparib",78.1% (active)
